LDHA block: qHTS assay for inhibitors of human lactate dehydrogenase; L-lactate dehydrogenase A chain (Homo sapiens), P00338; purified LDHA, NADH/diaphorase-resazurin fluorescence; stronger effect = lower value; activity change, % (values are at about 110 or 230 µM); 0.15% of 480,000 active; AID 1347041, 2019; in the data active = activity change below about -30%; inconclusive = mostly about -25% to -30%
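Human LDH5 at 2 nM final in Tris HCl pH 7.4 with 0.06 mM NADH and 0.2 mM pyruvate, reacted 5 minutes at room temperature. Remaining NADH coupled via diaphorase/resazurin; resorufin fluorescence read at 0 and 20 minutes, normalized to enzyme-free and DMSO wells.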
KCNH2 3.1 inh: qHTS for Inhibitors of KCHN2 3.1: Mutant qHTS; Potassium voltage-gated channel subfamily H member 2, brain isoform KCNH2 3.1 (human); U2OS KCNH2 3.1, thallium flux FluxOr; stronger effect = lower value; activity change, % (tested at about 1.8 µM); 0.95% of 340,000 active; AID 720553, 2013;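 active = maximum activity change below -70%; inconclusive = maximum activity change from -70% to -50%; inactive = maximum activity change above -50%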;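 also: thallium influx rate constant from kinetic fluorescence after stimulation buffer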
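Normalized rate constant (relative to positive and negative DMSO controls) derived from a 2 min kinetic fluorescence read after stimulation; U2OS cells expressing the 3.1 isoform via virus at 1.77 x 10^8 /mL.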
hERG WT inh: qHTS for Inhibitors of KCHN2 3.1: Wildtype qHTS; Voltage-gated inwardly rectifying potassium channel KCNH2 (Homo sapiens), Q12809; U2OS, BacMam KCNH2, thallium flux FluxOr; stronger effect = lower value; activity change, % at 1.84 µM; 0.37% of 340,000 active; AID 720551, 2013;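 active = maximum activity change below -70%; inconclusive = maximum activity change between -70% and -50%; inactive = maximum activity change above -50%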
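U2OS cells transduced with wild-type KCNH2 virus are loaded with FluxOr dye for 45 min, and thallium flux is measured in kinetic reads before and after stimulation buffer. Rate constants are normalized to DMSO controls.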
BCR signal inh: qHTS Assay to Find Inhibitors of Chronic Active B-Cell Receptor Signaling | Potency, µM (series often up to 46.1 µM), actives largely listed as inhibitors | ABC-DLBCL IkBa-CBG/CBR reporter, luminescence ratio, 4 h | 0.05% of 340,000 active; active = well fitted inhibition curve with a large enough effect in the signal ratio, with a control signal flat, not every such curve was filed as active; inconclusive = small, poorly fitted or top-dose-only effect, or effect the other way, or a change in a side signal; the % refers to the signal ratio
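Cell line TMD8 (human ABC DLBCL), stably expressing tet-inducible CBG68-IkBa fusion and CBR; IMDM/0.5% FBS; cpd up to 46 uM; dox induction, 4 h, 37C/5% CO2; dual luminescence; green/red ratio; MG132 control.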
ClpP mod: qHTS Assay for Activators of ClpP; Potency, µM (doses to about 57.5 µM); 1.9% of 340,000 active; ATP-dependent Clp protease proteolytic subunit (Bacillus subtilis (strain 168)), P80244; purified B. subtilis ClpP, FRET peptide cleavage, 20 min; active = well fitted falling curve with a large enough effect; inconclusive = small, poorly fitted or top-dose-only effect; inactive = no such curve, though single readings can be large or run the other way; also: the source files actives as falling curves though it sought activators and does not explain the sign; nearly all actives have a fitted effect of over 65% in size
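Buffer: 100 mM Tris/HCl pH8, 100 mM KCl, 0.05% low protease BSA, 2.5% glycerol, 0.01% Tween-20. ClpP 10 microg/mL final; 20 min RT; delta FRET normalized to ADEP and DMSO controls.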
12-LOX inh: Primary qHTS assay for inhibitors of human arachidonate 12S-lipoxygenase (ALOX12): Round 2 | purified 12hLO, xylenol orange hydroperoxide absorbance | Polyunsaturated fatty acid lipoxygenase ALOX12 (Homo sapiens), P18054 | Potency, µM (highest dose often 108 µM), most hits filed as inhibitors | AID 1671190, 2021 | 1.1% of 580,000 active; active = well fitted inhibition curve with a large enough effect; inconclusive = small, poorly fitted or top-dose-only effect, or another doubt; inactive = no such curve, though single readings can be large or run the other way
Target sequence (P18054 whole entry, looked up): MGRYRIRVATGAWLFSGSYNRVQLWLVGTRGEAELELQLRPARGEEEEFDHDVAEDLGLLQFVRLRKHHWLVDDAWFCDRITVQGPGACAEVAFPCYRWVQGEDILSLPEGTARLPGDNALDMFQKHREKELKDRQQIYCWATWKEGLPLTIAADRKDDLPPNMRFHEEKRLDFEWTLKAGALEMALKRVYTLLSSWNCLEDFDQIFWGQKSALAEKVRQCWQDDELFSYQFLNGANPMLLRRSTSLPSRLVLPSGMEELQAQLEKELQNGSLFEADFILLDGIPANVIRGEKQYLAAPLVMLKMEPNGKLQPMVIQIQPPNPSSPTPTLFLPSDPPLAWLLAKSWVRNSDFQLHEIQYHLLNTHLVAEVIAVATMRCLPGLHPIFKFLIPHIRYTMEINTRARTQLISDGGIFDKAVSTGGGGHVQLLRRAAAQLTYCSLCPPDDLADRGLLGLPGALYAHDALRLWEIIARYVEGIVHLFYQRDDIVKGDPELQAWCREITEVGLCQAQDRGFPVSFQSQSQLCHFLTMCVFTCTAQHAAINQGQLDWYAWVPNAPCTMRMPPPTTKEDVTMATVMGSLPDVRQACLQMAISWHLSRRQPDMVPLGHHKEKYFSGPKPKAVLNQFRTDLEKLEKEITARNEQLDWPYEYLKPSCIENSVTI
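Purified human 12hLO (150 nM final) in 25 mM Hepes, 0.01% Triton X-100, pH 7.0 was preincubated 15 min at room temperature with compound. Then 40 uM arachidonic acid was added, 30 min. Hydroperoxide was read by Fe-XO absorbance ratio 573/405 nm.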
Hits are given with their value; n = inactive; u = inconclusive; x = not tested or not shown; [ ] = remark or other dose. Only some compounds are listed: those with a hit (about 3% of all), similar ones and a draw of the others.

SMILES	LDHA block	KCNH2 3.1 inh	hERG WT inh	BCR signal inh	ClpP mod	12-LOX inh
O=C(NCc1ccco1)c1cc2nc(-c3cccs3)cc(C(F)(F)F)n2n1	n	n	n	n	35µM	u
Cn1nnc(NC(=O)c2ccc3ccccc3c2)n1	n	n	n	n	u	n
CN(Cc1ccccc1)Cc1nc2c(c(=O)n(C)c(=O)n2C)n1CC(N)=O	n	x	x	x	x	n
COC(=O)[C@@]12CCCN1[C@H](c1ccc(-c3cccc(Cl)c3)c(OC)c1)[C@H]1C(=O)N(C)C(=O)[C@H]12	n	-100	n	n	n	n
CNc1ccc(Br)cc(C(=O)/C=C/c2ccc(Cl)cc2Cl)c1=O	n	n	n	u	x	12.6µM
CCOC(=O)c1c(NC(=O)CNC2CCCCC2)sc(C)c1C	n	-83	n	u	x	n
Cc1ccc(S(=O)(=O)CNC(=S)c2ccc3ccccc3c2)cc1	n	n	n	u	n	u
COc1ccc(N2C(=O)CN=C2Nc2nc(C)cc(C)n2)cc1OC	n	-149	n	n	n	n
COc1ccc(OC)c(/C=C/C(=O)OCC(=O)Nc2cccc(Oc3ccccc3)c2)c1	n	n	n	n	35µM	n
CCOC(=O)c1nn(-c2ccccc2)c2nc(-c3ccc(OC)cc3)c(C#N)c(=O)n12	n	n	n	n	n	n
O=C(NCc1ccccc1)C(c1ccc(C(F)(F)F)cc1)n1c(=O)c(-c2ccco2)nc2ccccc21 (stereo not drawn)	n	x	x	x	n	5µM
COc1cc2ncnc(Nc3ccc(Cl)cc3F)c2cc1OC	x	x	x	x	x	20µM
COc1ccc(-c2nc(C)c(CCNS(=O)(=O)c3ccc(Cl)s3)s2)cc1	n	x	x	x	x	u
COc1ccc(-c2noc(C3CCCN(C(=O)c4ccccc4OC)C3)n2)cc1OC (stereo not drawn)	n	n	n	u	n	n
NCc1ccccc1-c1cnc2ccccc2c1	x	x	x	x	x	n[12.5 µM]
Cc1ccc(S(=O)(=O)c2cn(C)c3cc(N4CCCC(C)C4)c(F)cc3c2=O)c(C)c1 (stereo not drawn)	n	x	x	x	20µM	n
CCCn1ncc(-c2nc(-c3ccncc3)no2)c1C	x	x	x	x	x	n
Cn1c(=O)c2c(nc(NCc3ccco3)n2Cc2c(Cl)cccc2Cl)n(C)c1=O	n	x	x	x	x	u
N#Cc1ccc(-c2nc(C3CC(=O)N(c4ccc(F)cc4)C3)no2)cc1 (stereo not drawn)	x	x	x	x	x	10µM
CCC(C)(C)n1nnnc1C(C(C)C)N(Cc1ccco1)Cc1cc2cc3c(cc2[nH]c1=O)OCO3 (stereo not drawn)	n	n	n	n	31.6µM	n
CCOc1ccc(CCNC(=O)c2[nH]c3cc(OC)ccc3c2Sc2ccccc2)cc1OCC	n	x	x	x	22µM	n
COc1cc(/C=C2\CC/C(=C\c3cc(OC)c(OC)c(OC)c3)C2=O)cc(OC)c1OC	n	n	n	n	x	n
CCCCN(C)S(=O)(=O)NCc1ccnc(N2CCN(c3ccc(F)cc3)CC2)c1	n	x	x	x	x	n
CCN(CC)S(=O)(=O)c1cccc(C(=O)OCC(=O)Nc2ccc3c(c2)c2ccccc2n3CC)c1	n	n	-119	n	n	n
Cc1cc(-c2csc(Nc3ccc(O)cc3)n2)ccc1F	n	x	x	x	x	35µM
SMILES	LDHA block	KCNH2 3.1 inh	hERG WT inh	BCR signal inh	ClpP mod	12-LOX inh
O=C(NCC(c1cccs1)N1CCCCCC1)c1cc(=O)c2ccc(Br)cc2o1 (stereo not drawn)	-30.6	x	x	x	x	n
O=c1[nH]c(C2CCCN(CC3CCCC3)C2)nc2ccc(F)cc12 (stereo not drawn)	x	x	x	x	x	n
CCCSc1nc2c(c(=O)n(C)c(=O)n2C)n1Cc1cccc2ccccc12	n	x	x	x	x	u
COc1ccc2c(C)cc(N3CCOCC3)nc2c1	n	x	n	u	u	n
Cc1ccc(-c2nnc(/C=C/c3ccccc3)o2)cc1	n	n	n	n	u	n
CNc1oc(-c2cccc(C)c2)nc1S(=O)(=O)c1ccccc1	n	x	x	x	x	n
FC(F)(F)c1ccccc1-c1cncnc1Nc1ccccc1	x	x	x	x	x	25µM
Cc1cc(NC(=O)CN2CCN(C/C=C/c3ccccc3)CC2)c([N+](=O)[O-])cc1C	n	-92	n	n	n	n
C=CCn1c(N)c(C(=O)OCCC)c2nc3ccccc3nc21	n	n	n	u	u	n
NS(=O)(=O)c1ccc(N2CCN(CCOc3ccc(Cl)cc3)CC2)nc1	n	-95	n	n	x	n
COc1cc2cc(CN(CCO)S(=O)(=O)c3ccccc3Cl)c(=O)[nH]c2cc1OC	n	n	n	u	28µM	n
CCN1C(=O)[C@H]2[C@@H](c3ccc(C)cc3)N3C(=O)N(c4ccc(C)cc4)C(=O)[C@@]3(C)[C@H]2C1=O	n	x	x	n	n	n
O=[N+]([O-])c1ccc2cc[nH]c2c1	n	n	n	x	18µM	u
COC(=O)c1ccc(N2CCCCC2)c(NS(=O)(=O)c2ccc(C)cc2)c1	n	n	n	u	n	n
COC(=O)CCC(C)C1CCC2C3CCC4C[C@H](OC(=O)c5ccccc5)CCC4(C)C3CC(=O)C12C (stereo partly drawn)	n	x	x	x	x	n
CCOC(=O)c1cnc(N2CCN(c3ccccn3)CC2)c2ccccc12	n	x	x	x	x	n
COc1cccc(N2C(=O)NC(=NC3CCCCC3)C23CCN(Cc2ccsc2)C3)c1 (stereo not drawn)	x	x	x	x	x	n
COc1cc(/C=C/C(=O)NCc2cccnc2)cc(OC)c1OC	n	n	n	n	25µM	n
O=C(CS(=O)CC(=O)Nc1ccc(Cl)cc1)NCC1OCCc2ccccc21 (stereo not drawn)	n	n	n	u	11.2µM	n
CNC(=O)[C@@H]1CN(C(=O)c2occc2C)C[C@H]1COC	x	x	x	x	x	n
Cc1ccc(C2C3=C(CC(C)(C)CC3=O)Nc3n[nH]c(C)c32)cc1 (stereo not drawn)	n	n	n	n	25µM	n
CCN1C(=O)N/C(=C/c2ccc(C)o2)C1=O	n	n	n	u	n	n
CCC1CCCCN1C(=O)Cn1c(-c2ccccc2)nc(C)cc1=O (stereo not drawn)	-33	x	x	x	x	n
Cc1cccc(C(=O)NCCNC(=O)c2cccc(C)c2)c1	n	x	-264	n	x	n
Cc1ccc(-n2c(-c3c(-c4ccccc4)noc3C)n[nH]c2=S)cc1	n	-188	n	u	n	n
CN(C)Cc1cc(CC2(NCc3ccc(F)cc3)COC2)no1	x	x	x	x	x	n
Cc1cc(C)c(C)c(S(=O)(=O)Nc2ccccc2C(=O)NCCCn2ccnc2)c1C	n	n	n	n	35µM	n
